As usually defined, the AC50 is the concentration at which the activity in the assay is half-maximal.

This passage reports outcome and AC50 results from PubChem BioAssay (EPA / NIEHS).

Read-out in experiment [1]: Vascular endothelial growth factor receptor 2 (Homo sapiens) (UniProt P35968)
The experiment in a line: BSK_4H_VEGFRII: BioMAP Diversity Plus: 4H Assay for Vascular endothelial growth factor receptor 2 (VEGFR2) Biomarker Activity (AID 2283031).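 For AC50: cell-surface VEGFR2 protein level quantified by ELISA.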 As to conditions: primary human endothelial cells (HUVEC); actives raise or lower the signal. In a few lines:
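ELISA read-out of VEGFRII in primary human umbilical vein endothelium, taken 24 h after chemical treatment. Responses are expressed relative to DMSO, with bidirectional fitting.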

Read-out in experiment [2]: Human Leukocyte Antigen - DR isotype (HLADR), HLA-DRA (gene 3122)
The experiment in a line: BSK_BE3C_HLADR: BioMAP Diversity Plus: BE3C Assay for Human Leukocyte Antigen - DR isotype (HLADR) Biomarker Activity (AID 2283032). As to conditions: primary human bronchial epithelial cells; actives raise or lower the signal. In a few lines: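 ELISA read-out of HLA-DR on human lung bronchial epithelial primary cells, measured 24 h post-dosing. Both increases and decreases were scored relative to DMSO vehicle.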

Read-out in experiment [3]: Vascular cell adhesion molecule 1 (VCAM1), VCAM1 (gene 7412)
The experiment is described as follows: BSK_4H_VCAM1: BioMAP Diversity Plus: 4H Assay for Vascular cell adhesion molecule 1 (VCAM1) Biomarker Activity (AID 2283033).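 For outcome: cell-surface VCAM-1 protein measured by ELISA.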 As to conditions: primary human endothelial cells (HUVEC); actives raise or lower the signal. In outline: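 ELISA read-out of VCAM-1 on human umbilical vein endothelium 24 hours after chemical dosing; gain or loss of signal was fitted relative to DMSO, with sulforhodamine B staining of parallel cultures flagging overt cytotoxicity.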

Read-out in experiment [4]: Monokine induced gamma interferon (MIG), CXCL9 (gene 4283)
The experiment in a line: BSK_BE3C_MIG: BioMAP Diversity Plus: BE3C Assay for Monokine induced gamma interferon (MIG) Biomarker Activity (AID 2283035). As to conditions: primary human bronchial epithelial cells; actives raise or lower the signal. In a few lines: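 ELISA read-out of MIG in human lung bronchial epithelial primary cultures, 24 h post-dosing. Bidirectional curve fit vs DMSO baseline.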

Read-out in experiment [5]: Plasminogen activator inhibitor-1 (PAI1), SERPINE1 (gene 5054)
The experiment in a line: BSK_BE3C_PAI1: BioMAP Diversity Plus: BE3C Assay for Plasminogen activator inhibitor-1 (PAI1) Biomarker Activity (AID 2283037). As to conditions: primary human bronchial epithelial cells; actives raise or lower the signal. In a few lines:
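Primary human lung bronchial epithelial cells; chemical dosing; 24 h; PAI-1 measured by ELISA; bidirectional fit referenced to DMSO as negative control.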

Read-out in experiment [6]: urokinase plasminogen activator (uPA), PLAU (gene 5328)
The experiment in a line: BSK_BE3C_uPA: BioMAP Diversity Plus: BE3C Assay for urokinase plasminogen activator (uPA) Biomarker Activity (AID 2283038).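 For outcome: uPA protein level quantified by ELISA in cell cultures; uPA read one day after compound addition.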 As to conditions: primary human bronchial epithelial cells; actives raise or lower the signal. In a few lines: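 Bronchial epithelial cells (human, primary); chemical 24 h; uPA by ELISA; bidirectional fit vs DMSO. SRB (0.1%, after 10% TCA fixation, 560 nm) in parallel cultures for cytotoxicity.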

Read-out in experiment [7]: Urokinase-type plasminogen activator receptor (uPAR), PLAUR (gene 5329)
The experiment in a line: BSK_BE3C_uPAR: BioMAP Diversity Plus: BE3C Assay for Urokinase-type plasminogen activator receptor (uPAR) Biomarker Activity (AID 2283039).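 For outcome: uPAR protein level measured by ELISA on the cells; cells exposed to compound for one day before measurement.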 As to conditions: primary human bronchial epithelial cells; actives raise or lower the signal. In outline:
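Human bronchial epithelial primary cells; chemical exposure 24 h; uPAR by ELISA; bidirectional fit vs DMSO control.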

Read-out in experiment [8]: Interleukin-6 (IL6), IL6 (gene 3569)
The experiment in a line: BSK_CASM3C_IL6: BioMAP Diversity Plus: CASM3C Assay for Interleukin-6 (IL6) Biomarker Activity for (AID 2283040). As to conditions: primary human coronary artery smooth muscle cells; actives raise or lower the signal.

Read-out in experiment [9]: Tissue plasminogen activator (tPA), PLAT (gene 5327)
The experiment in a line: BSK_BE3C_tPA: BioMAP Diversity Plus: BE3C Assay for Tissue plasminogen activator (tPA) Biomarker Activity (AID 2283041).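 Note: tPA level quantified by ELISA one day after compound addition.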 As to conditions: primary human bronchial epithelial cells; actives raise or lower the signal. In outline:
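Primary human lung bronchial epithelial cultures receive test chemical; after 24 h, tPA is quantified by ELISA, and gain or loss of signal is fitted bidirectionally relative to DMSO baseline.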

Read-out in experiment [10]: Interleukin-8 (IL8), CXCL8 (gene 3576)
The experiment in a line: BSK_CASM3C_IL8: BioMAP Diversity Plus: CASM3C Assay for Interleukin-8 (IL8) Biomarker Activity (AID 2283042).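 Note: IL-8 protein level quantified by ELISA.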 As to conditions: primary human coronary artery smooth muscle cells; actives raise or lower the signal.

Read-out in experiment [11]: Human Leukocyte Antigen - DR isotype (HLADR), HLA-DRA (gene 3122)
The experiment is described as follows: BSK_CASM3C_HLADR: BioMAP Diversity Plus: CASM3C Assay for Human Leukocyte Antigen - DR isotype (HLADR) Biomarker Activity (AID 2283043).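 Note: cell-surface HLA-DR protein level quantified by ELISA.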 As to conditions: primary human coronary artery smooth muscle cells; actives raise or lower the signal.

Read-out in experiment [12]: Macrophage colony-stimulating factor (MCSF), CSF1 (gene 1435)
The experiment in a line: BSK_CASM3C_MCSF: BioMAP Diversity Plus: CASM3C Assay for Macrophage colony-stimulating factor (MCSF) Biomarker Activity (AID 2283044).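 Note: M-CSF protein amount quantified by ELISA after 24 h exposure.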 As to conditions: primary human coronary artery smooth muscle cells; actives raise or lower the signal.

Read-out in experiment [13]: Low-density lipoprotein receptor (LDLR), LDLR (gene 3949)
The experiment is described as follows: BSK_CASM3C_LDLR: BioMAP Diversity Plus: CASM3C Assay for Low-density lipoprotein receptor (LDLR) Biomarker Activity (AID 2283045).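 Note: LDLR protein level on the cell surface quantified by ELISA.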 As to conditions: primary human coronary artery smooth muscle cells; actives raise or lower the signal.

Read-out in experiment [14]: Monocyte Chemoattractant Protein-1 (MCP1), CCL2 (gene 6347)
The experiment is described as follows: BSK_CASM3C_MCP1: BioMAP Diversity Plus: CASM3C Assay for Monocyte Chemoattractant Protein-1 (MCP1) Biomarker Activity (AID 2283046).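 Note: MCP-1 level quantified by ELISA 24 h after dosing.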 As to conditions: primary human coronary artery smooth muscle cells; actives raise or lower the signal.

Experiment [15] is described as follows: BSK_CASM3C_Proliferation: Cell Proliferation Assessment in the BioMAP Diversity Plus: CASM3C Assay (AID 2283047).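 Note: sulforhodamine B total protein stain as relative cell number at 560 nm; sub-confluent cells exposed 48 h before staining; fitted both ways against DMSO so gain or loss of cell number.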 As to conditions: primary human coronary artery smooth muscle cells.
Read-out in experiment [16]: Monokine induced gamma interferon (MIG), CXCL9 (gene 4283)
The experiment is described as follows: BSK_CASM3C_MIG: BioMAP Diversity Plus: CASM3C Assay for Monokine induced gamma interferon (MIG) Biomarker Activity (AID 2283048).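 Note: MIG protein level measured by ELISA.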 As to conditions: primary human coronary artery smooth muscle cells; actives raise or lower the signal.

Read-out in experiment [17]: serum amyloid A (SAA), SAA1 (gene 6288)
The experiment is described as follows: BSK_CASM3C_SAA: BioMAP Diversity Plus: CASM3C Assay for serum amyloid A (SAA) Biomarker Activity (AID 2283049).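 Note: SAA protein level quantified by ELISA.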 As to conditions: primary human coronary artery smooth muscle cells; actives raise or lower the signal.

Experiment [18] is described as follows: BSK_CASM3C_SRB: Viability Assessment in the BioMAP Diversity Plus: CASM3C Assay (AID 2283050).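 Note: total protein by SRB staining as cytotoxicity measure in parallel cultures.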 As to conditions: primary human coronary artery smooth muscle cells.
Read-out in experiment [19]: Transforming growth factor beta 1 (TGFb1), TGFB1 (gene 7040)
The experiment is described as follows: BSK_BE3C_TGFb1: BioMAP Diversity Plus: BE3C Assay for Transforming growth factor beta 1 (TGFb1) Biomarker Activity (AID 2283036;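 note: TGF-b1 protein level measured by ELISA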). As to conditions: primary human bronchial epithelial cells; actives raise or lower the signal. In a few lines: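 Primary human lung bronchial epithelial cells; compound exposure 24 h; TGF-b1 by ELISA; bidirectional fit, DMSO baseline. Parallel SRB total-protein staining for cytotoxicity.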

“And” between values parts separate entries of the source, which are not always exact repeats. Equal entries are not always repeated. The source holds several records for some structures; these can differ, active in one and inactive in another. The source made the active and inactive calls. Rule for the calls: active = hit-call score of the fitted dose curve at least 0.9, where 1 is the maximum; inactive = score below 0.9.

`OCC(F)(F)C(F)(F)C(F)(F)C(F)(F)C(F)(F)C(F)(F)C(F)(F)C(F)(F)C(F)(F)C(F)(F)C(F)(F)F`: the outcome in [1], in [3], in [4], in [5], in experiment [6] and in experiment [7] was inactive. Further, the result in experiment [8], in [9], in experiment [10], in experiment [11], in experiment [12] and in experiment [13] was inactive. In addition, the result in experiment [14], in [15], in [16], in experiment [17] and in [18] was inactive. Also, the AC50 in [2] is 251 nM (active) and 154 nM (active).
As to `OCC(CO)(CBr)CBr`, the result in [1], in experiment [2], in experiment [3], in experiment [4], in experiment [19] and in [5] was inactive. Besides, the outcome in [6], in experiment [7], in experiment [8], in experiment [9], in [10] and in experiment [11] was inactive. Moreover, the result in experiment [12], in [13], in experiment [14], in experiment [15], in experiment [16] and in [17] was inactive. In addition, in [18], the outcome was inactive.
Turning to `COCN(COC)c1nc(N(COC)COC)nc(N(COC)COC)n1`, the result in experiment [1], in [2], in [3], in [4], in [19] and in experiment [5] was inactive. Moreover, the result in experiment [6], in experiment [7], in experiment [8], in [9], in [10] and in experiment [11] was inactive. In addition, the result in experiment [12], in experiment [13], in experiment [14], in experiment [15], in [16] and in experiment [17] was inactive. Moreover, the result in experiment [18] was inactive.
On to `O=C(NCc1ncc(C(F)(F)F)cc1Cl)c1c(Cl)cccc1Cl`, for which the result in experiment [1], in [2], in experiment [3], in [4], in [19] and in experiment [5] was inactive. Moreover, the outcome in experiment [6], in experiment [7], in experiment [8], in [9], in experiment [10] and in experiment [11] was inactive. The outcome in experiment [12], in experiment [13], in [14], in experiment [15], in experiment [16] and in [17] was inactive. Besides, the outcome in experiment [18] was inactive.
As to `CN(C)c1ccc(C(=C2C=CC(=[N+](C)C)C=C2)c2ccccc2)cc1`, the AC50 in experiment [1] was 24.9 nM (active); in experiment [2], 16.2 nM (active); in experiment [3], 16 nM (active); in [4] it was 561 nM (active); in experiment [6], 958 nM (active); in [7], 186 nM (active). Moreover, the AC50 was 103 nM (active) in [8]; 1.98 µM (active) in [10]; 0.0392 µM (active) in experiment [11]; 825 nM (active) in experiment [12]; 32.3 nM (active) in [13]; 61.5 nM (active) in experiment [14]. Besides, the AC50 in experiment [15] is 553 nM (active); in [16], 1.17 µM (active); in experiment [17], 16.8 nM (active); in experiment [18], 296 nM (active). Also, the outcome in experiment [19], in [5] and in [9] was inactive.
With `Oc1ccc(Cc2ccccc2O)cc1`, the result in experiment [1], in experiment [2], in experiment [3], in experiment [4], in experiment [5] and in [6] was inactive. The result in [7], in experiment [8], in experiment [9], in experiment [10], in [11] and in experiment [12] was inactive. Further, the result in experiment [13], in [14], in [15], in experiment [16], in [17] and in experiment [18] was inactive. In addition, in experiment [11], the AC50 is 10.8 µM (active).
